From ChEMBL document CHEMBL4513216, “Probing the Open Global Health Chemical Diversity Library for Multistage-Active Starting Points for Next-Generation Antimalarials” (ACS Infect Dis, 2020)
About 2,700 (4%) of roughly 68,000 compounds showed an effect of 50% or more. Many of the other results were omitted from the sample, so strong results are more common in it than they were.

System: Plasmodium berghei
Assay: Screen against P. berghei liver stage (PbLuc), transformed with Luciferase, at 2uM
Assay type: functional, HepG2
Conditions: tested at 2 uM

SMILES	INHIBITION
Cn1nc(CNC(=O)NCc2ccc(Cl)cc2)c2c1CCOC2	-18.29%
O=C(NCC1CCOC1)c1csc(-c2cccc(Cl)c2)n1 (stereo unspecified)	25.74%
Cc1c(C(=O)N2CCC(C(O)c3ccc(Cl)cc3)CC2)cnn1C (stereo unspecified)	10.22%
COc1ccc(Cl)cc1C(=O)N1C[C@H](C(C)C)[C@@H](N)C1	5.88%
CN1[C@@H]2CC[C@H]1CN(C(=O)CCc1csc(N)n1)CC2	41.86%
CS(=O)(=O)c1ccccc1NCc1ccc(Cn2ccnc2)cc1	6.78%
CCOC(=O)CN1C(=O)CN(S(C)(=O)=O)CCC(OC)c2ccccc21 (stereo unspecified)	12.44%
O=C(Nc1nccs1)N(CCO)Cc1ccsc1	-14.3%
c1ccc(OCC2CC2)c(CNC2CCc3ncnn3C2)c1 (stereo unspecified)	54.2%
O=C1CN(C(=O)c2cccc(OCc3cscn3)c2)CCN1	-7.02%
Cc1cccc(CN2CC[C@@H]3[C@@H]2CCN3Cc2cccs2)n1	-18.6%
Cc1ccc2c(c1)c(CNC(=O)C1CCN(C(=O)C3CC3)CC1)nn2C	-13.72%
CC(C)Oc1cccc(C(=O)C2CCCN(C(=O)c3cncs3)C2)c1 (stereo unspecified)	30.07%
O=C(c1cnc(C2CC2)s1)N1CCCCC1Cn1cccn1 (stereo unspecified)	21.31%
Cc1ccc(C2CN(C(=O)NCc3nnc4ccccn34)CCO2)o1 (stereo unspecified)	26.03%
CC1CCC(NC(=O)Nc2ccc(CC(=O)N(C)C)cc2)CC1 (stereo unspecified)	35.5%

SMILES	INHIBITION
Cc1ccc([C@]2(O)CC[C@H]3CN(Cc4ccncc4)C[C@H]32)nc1	51.35%
OCC(CO)N1CCC(c2nnc(Cn3ccnc3)n2C2CC2)CC1	32.26%
O=C1O[C@@H]2CN(C3CCOCC3)C[C@@H]2N1CCc1cccc(Cl)c1	19.46%
Cc1csc(C2CCCN(C(=O)c3c[nH]c(C)n3)C2)n1 (stereo unspecified)	-92.68%
O=C(CC1CCN(c2cccnn2)CC1)NC1CCOCC1	-36.08%
O=C(NCCc1cc(F)ccc1F)NCC(O)C1CC1 (stereo unspecified)	30.69%
CC(=O)Nc1ccc(/C=C/c2ncc(C(=O)O)s2)cc1	69.71%
Cc1cc(C(=O)NCCN2CCC(C)CC2)nn1C(C)(C)C	10.1%
Cc1cncc(CN2CC[C@@](O)(CNC(=O)c3c[nH]cn3)[C@H](O)C2)c1	19.36%
CN(C)CC1CN(c2ccc(C#N)cn2)CCO1 (stereo unspecified)	54.85%
CSCC(C)NS(=O)(=O)c1ccc(C)c(N(C)C)c1 (stereo unspecified)	-1.57%
Cc1cc(C)nc(NCc2cc3n(n2)CCCN(C(=O)C2CCC2)C3)n1	-4.53%
Cc1ccccc1C(=O)NCC(O)c1ccc(F)c(F)c1 (stereo unspecified)	60.13%
N#Cc1cccc(CN2CCn3cc(Cn4cccn4)nc3C2)c1	21.42%
COCCN1CCC2(CCC1=O)CN(c1ccnc(SC)n1)CCN2C (stereo unspecified)	1.85%
